Results filed as inconclusive are left out. Where a call stands in place of a potency, no number is given. Calls of active or inactive are those of the source. Calls follow the shape of the full dose curve. Residues, ends and D or L forms follow the SMILES beside them.
Potency is read from the fitted curve at half-maximal effect.

In the assay the target is Acetylcholinesterase (Homo sapiens) (UniProt P22303). In words: Acetylcholinesterase (AChE) small molecule antagonists: colormetric cell-based qHTS assay (AID 1347395). Also: nearly all actives have a fitted effect of over 30% in size. As to conditions: SH-SY5Y cells AChE activity, colorimetric (Ellman); series mostly up to 115 µM. From the text: National Center for Advancing Translational Sciences [NCATS]
Acetylcholinesterase (Homo sapiens), sequence (P22303 whole entry, looked up): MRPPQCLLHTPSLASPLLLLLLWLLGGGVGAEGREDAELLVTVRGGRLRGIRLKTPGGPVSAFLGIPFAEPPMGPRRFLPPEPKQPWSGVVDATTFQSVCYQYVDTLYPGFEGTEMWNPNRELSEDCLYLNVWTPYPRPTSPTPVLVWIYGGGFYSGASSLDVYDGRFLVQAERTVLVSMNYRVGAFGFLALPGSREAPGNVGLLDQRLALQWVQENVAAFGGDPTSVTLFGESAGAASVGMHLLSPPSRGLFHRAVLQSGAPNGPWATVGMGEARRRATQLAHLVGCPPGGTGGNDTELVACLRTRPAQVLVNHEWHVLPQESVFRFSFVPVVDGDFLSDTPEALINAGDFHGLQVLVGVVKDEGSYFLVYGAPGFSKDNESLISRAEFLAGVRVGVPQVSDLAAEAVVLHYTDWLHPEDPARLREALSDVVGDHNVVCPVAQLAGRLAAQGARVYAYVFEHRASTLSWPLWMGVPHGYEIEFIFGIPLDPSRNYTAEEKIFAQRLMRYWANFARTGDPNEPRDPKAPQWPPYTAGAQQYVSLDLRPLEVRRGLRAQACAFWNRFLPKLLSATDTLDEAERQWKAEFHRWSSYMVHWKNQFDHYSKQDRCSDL
Division of Preclinical Innovation [DPI]
U.S. Environmental Protection Agency [EPA]
National Institutes of Environmental Health Sciences [NIEHS]
National Toxicology Program [NTP]
U.S. Food and Drug Administration [FDA]
Acetylcholinesterase (AChE) is the primary cholinesterase in the body that hydrolyzes a key neurotransmitter, acetylcholine. Inhibition of AChE activity can lead to neurotoxicity. The known inhibitors include organophosphorous pesticides (OP), chemical warfare agents, drugs, and various phytochemicals.
A homogenous cell-based assay using the Amplite Colormetric acetylcholinesterase assay kit (AAT Bioquest, Sunnyvale, CA) was used to evaluate the chemicals in the Tox21 10K library that inhibit AChE activity. The assay uses 5, 5-dithiobis-(2-nitrobenzoic acid) (DTNB) to quantify the thiocholine produced from the hydrolysis of acetylthiocholine by AChE from the SH-SY5Y cells.
Tox21 Assay Protocol Summary:
For the cell-based AChE assay, 2,000 SH-SY5Y cells in 4 uL/well were dispensed into black, clear-bottom 1536-well plates using a Multidrop Combi dispenser (Thermo Scientific, MA). The assay plates were incubated overnight at 37 C to allow cells to attach to the wells, followed by the transfer of 23 nL of compound or DMSO (vehicle control) by a Pintool Station (Wako Automation, CA). The plates were incubated for 30 min at 37 C and 5% CO2, followed by the addition of 4 uL of detection cocktail solution (DTNB, acetylthiocholine) into each well using a Flying Reagent Dispenser (Beckman Coulter, CA) and then 90 min incubation at 37 C.
Consider `C=C(C)CCCC(C)CCO` (stereo not given), for which the Potency entry is “inactive”. Next, `Cc1c(C(=O)NN2CCCCC2)nn(-c2ccc(Cl)cc2Cl)c1-c1ccc(Cl)cc1`: “inactive”; `Nc1nc(N)c(-c2ccccc2)s1`: “inactive”; `CC1=CC[C@@]23C[C@@H]1C(C)(C)[C@@H]2CC[C@H]3C`: “inactive”. Next, `CCC(OCCCOC)OC(C)=O` (stereo not given): “inactive”; `CC1=C(C)C(=O)C(CCCCC#CCCCC#CCO)=C(C)C1=O`: “inactive”. Next, `CCCCCCOC(=O)C(C)CC` (stereo not given): “inactive”. With `CCO`, the Potency entry was “inactive”. Next, `OCCC(F)(F)C(F)(F)C(F)(F)C(F)(F)C(F)(F)C(F)(F)C(F)(F)C(F)(F)F`: “inactive”; `OCc1cc(C(O)CNCCCCCCOCCCCc2ccccc2)ccc1O` (stereo not given): “inactive”. For the molecule `COc1ccc(OC)c(OC)c1`, the Potency entry is “inactive”. The value for `COC(=O)[C@H]1[C@H]2C[C@@H]3c4[nH]c5cc(OC)ccc5c4CCN3C[C@H]2C[C@@H](OC(=O)COc2ccc(OC)cc2)[C@@H]1OC` was “inactive”. As to `CCCCCCC(=O)OCC`, the Potency result is “inactive”. Next, `C=CCOCC(O)CO` (stereo not given): “inactive”; `CCCOC(OCCC)OCCC`: “inactive”. The value for `COC(/C=C(\C)CCC=C(C)C)OC` was “inactive”; that for `CC(O)C(C)O` (stereo not given) was “inactive”.

`CC(C)(C)c1ccc(C=O)cc1`: the Potency entry is “inactive”. Take `COc1ccnc(CS(=O)c2nc3cc(OC(F)F)ccc3[nH]2)c1OC` (stereo not given): the Potency entry was “inactive”. Take `O=P(O)(O)Oc1ccccc1`: the Potency entry was “inactive”. Next, `CC(C)OC(=O)c1ccccc1C(=O)OC(C)C`: “inactive”. On to `N#CSCSc1nc2ccccc2s1`, for which the Potency entry was “inactive”. Next, `O=C(O)CO`: “inactive”; `NC(=O)c1ccc(N)cc1`: “inactive”; `c1ccc2sc(SN(C3CCCCC3)C3CCCCC3)nc2c1`: “inactive”. Next, `CN1[C@@H]2CC[C@H]1CC(OC(=O)C(O)c1ccccc1)C2` (stereo not given in full): “inactive”; `C#CC(O)C(CC)CCCC` (stereo not given): “inactive”. Next, `C=C1C[C@@]23CC[C@H]4[C@@](C)(CCC[C@@]4(C)C(=O)O[C@@H]4O[C@H](CO)[C@@H](O)[C@H](O)[C@H]4O)[C@@H]2CC[C@]1(O[C@@H]1O[C@H](CO)[C@@H](O)[C@H](O[C@@H]2O[C@H](CO)[C@@H](O)[C@H](O)[C@H]2O)[C@H]1O[C@@H]1O[C@H](CO)[C@@H](O)[C@H](O)[C@H]1O)C3`: “inactive”. For `CCCCCCCCCCCCCCCCCCOS(=O)(=O)O`, the Potency result was “inactive”. The value for `CC(=O)N[C@@H](CO)C(=O)N[C@@H](CC(=O)O)C(=O)N[C@@H](CCCCN)C(=O)N1CCC[C@H]1C(=O)O` (Ac-SDKP-OH) was “inactive”; that for `O=C(OCCN1CCOCC1)c1cccnc1Nc1cccc(C(F)(F)F)c1` was “inactive”. Regarding `CC/C(=C(/c1ccc(O)cc1)c1ccc(OCCN(C)C)cc1)c1ccccc1`, the Potency was 41.7 µM (active). As to `O=C1OC(=O)c2ccccc21`, the Potency entry is “inactive”. Regarding `Cc1cn[nH]c1`, the Potency entry was “inactive”. Next, `Cc1c(C)c2c(c(C)c1OC(=O)CCC(=O)OCCO)CC[C@@](C)(CCC[C@H](C)CCC[C@H](C)CCCC(C)C)O2`: “inactive”.

In the case of `Cc1ccc(C=O)s1`, the Potency result was “inactive”. The value for `NS(=O)(=O)c1cc2c(cc1Cl)NC(CSCc1ccccc1)=NS2(=O)=O` was “inactive”; that for `FC(F)(F)C(F)(F)C(F)(F)C(F)(F)C(F)(F)C(F)(F)CCI` was “inactive”. On to `CCCCCCCCO[C@@H]1O[C@H](CO)[C@@H](O)[C@H](O)[C@H]1O`, for which the Potency entry is “inactive”. `CCCCCCCCCC(C)C=O` (stereo not given): the Potency entry is “inactive”.

(Values after PubChem BioAssay (Tox21).)
